Among the test systems are HT29 colon; SNB-75 CNS; SNB-19 CNS; U251 CNS; PC-3 prostate; SK-MEL-5 melanoma; SK-MEL-28 melanoma; SK-MEL-2 melanoma; LOX IMVI melanoma; UACC-62 melanoma.
Holding throughout (experiment): NCI-60 one-dose screen, 48 h (100 = growth as untreated, 0 = no growth, -100 = all killed)
Common to all, as to conditions: 10 µM unless noted

Compounds without any hit were thinned out: in the full panel of roughly 83,000, 20% have a hit.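 For each line, cells grew in 96-well plates with the test compound present at a single concentration for 48 hours.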 Unmarked numbers belong to inactive results. Active and inactive are the calls of the source. How the source made its calls: active means growth percent below 10; inactive means the rest.

Regarding `COc1ccc(/C=N/NC(=O)c2[nH]c3ccc(Br)cc3c2-c2ccccc2)o1`, the growth in the assay on HT29 colon is -26.9% (active); in the assay with SNB-75 CNS, 50.3%; with SNB-19 CNS it was 30.8%; in the assay on U251 CNS, 19.5%; in the assay on PC-3 prostate it was 22.6%; in the assay on SK-MEL-5 melanoma, -29% (active). Besides, the growth with SK-MEL-28 melanoma was 63.3%; in the assay on SK-MEL-2 melanoma it was -13% (active).

With `Nc1cc(-c2c[nH]c3ccc(F)cc23)nc2cc(-c3c[nH]c4ccc(F)cc34)nn12`, the growth in the assay on HT29 colon is -60.9% (active); with SNB-75 CNS it was 79%; in the assay with SNB-19 CNS it was 106%; in the assay with U251 CNS, 3.43% (active); in the assay on PC-3 prostate, 78.8%; with SK-MEL-5 melanoma, 92.8%. The growth in the assay with LOX IMVI melanoma was -18.8% (active); with SK-MEL-28 melanoma, 109%; in the assay with SK-MEL-2 melanoma it was 116%.

In the case of `Cc1cc(C(=O)Nc2sc3c(c2C(N)=O)CCC(=O)C3)ccc1OCCN1CCCCC1`, the growth was 96.2% in the assay with HT29 colon; 95.2% with SNB-75 CNS; 102% with SNB-19 CNS; 96.8% in the assay with U251 CNS; 88.6% with PC-3 prostate; 100% in the assay with UACC-62 melanoma. For the same molecule, the growth with SK-MEL-28 melanoma is 115%; in the assay with SK-MEL-2 melanoma, 106%.

`CN(C)CCCNc1c2ccc(Cl)cc2nc2c1oc1ccc(Cl)cc12`: the growth was -45.6% (active) in the assay on HT29 colon; 45.2% with SNB-75 CNS; 38.2% with SNB-19 CNS; -50.9% (active) in the assay on U251 CNS; -24.1% (active) with PC-3 prostate; 77.1% with SK-MEL-5 melanoma. Moreover, the growth was -93.7% (active) in the assay on LOX IMVI melanoma, 72.5% with SK-MEL-28 melanoma and 127% with SK-MEL-2 melanoma.

On to `N#Cc1c(-c2ccc(Cl)cc2)nc(SCc2ccc(F)cc2)nc1N1CCNCC1`, for which the growth with HT29 colon is -51.8% (active); with SNB-75 CNS, 65.3%; with SNB-19 CNS, 76.6%; in the assay on U251 CNS, -71.5% (active); in the assay with PC-3 prostate it was 53.8%; in the assay on SK-MEL-5 melanoma, 62.5%. Moreover, the growth in the assay with LOX IMVI melanoma was -59.2% (active); with SK-MEL-28 melanoma, 99.3%; with SK-MEL-2 melanoma it was 111%.

On to `COc1ccc(-c2nn3c(-c4ccccc4F)nnc3s2)cc1`, for which the growth in the assay on HT29 colon is 39.3%; in the assay on SNB-75 CNS, 66.3%; with SNB-19 CNS it was 73.2%; in the assay with U251 CNS, 55.7%; with PC-3 prostate, 83.1%; in the assay with SK-MEL-5 melanoma, 64.4%. The values for the growth in the assay with LOX IMVI melanoma, in the assay on SK-MEL-28 melanoma and with SK-MEL-2 melanoma were 60.3%, 59.4% and 30.5%, respectively.

Take `CCCCN1C(=O)/C(=c2\sc3n(c2=O)C2C(NN=3)N(CC)C(=O)N2CC)c2cc(Cl)ccc21` (stereo not given): the growth in the assay with HT29 colon is 88.4%; with SNB-75 CNS it was 69.1%; in the assay on SNB-19 CNS, 90.8%; in the assay with U251 CNS it was 65.4%; in the assay on PC-3 prostate, 71.2%; in the assay on SK-MEL-5 melanoma, 66%. In addition, the growth was 75.6% in the assay on LOX IMVI melanoma and 72.1% in the assay on SK-MEL-28 melanoma.

As to `CCOC(=O)c1c(NC(=O)c2cccc(C(F)(F)F)c2)sc2cc(O)ccc12`, the growth was 105% with HT29 colon; 73.4% in the assay on SNB-75 CNS; 96% with SNB-19 CNS; 98.9% in the assay with U251 CNS; 94.8% with PC-3 prostate; 97.9% in the assay with UACC-62 melanoma. The growth with SK-MEL-28 melanoma is 108%.

As to `COc1cc2nc(-c3ccc(C(F)(F)F)cc3)cc(OCCCNCC3CCCO3)c2cc1OC` (stereo not given), the growth with HT29 colon was -7.81% (active); with SNB-75 CNS, 8.73% (active); with SNB-19 CNS, 75.3%; in the assay on U251 CNS, 55.7%; with PC-3 prostate, 45.4%; in the assay with SK-MEL-5 melanoma it was 4.75% (active). For the same molecule, the growth in the assay on LOX IMVI melanoma was -13.4% (active); in the assay with SK-MEL-28 melanoma it was -26.8% (active); with SK-MEL-2 melanoma it was 91.7%.

For `C/C(=N\NC(N)=O)c1c(O)sc(=O)[nH]c1=O`, the growth in the assay on HT29 colon is 111%; with SNB-75 CNS, 101%; with SNB-19 CNS, 93.2%; in the assay on U251 CNS it was 108%; in the assay on PC-3 prostate, 97%; in the assay with SK-MEL-5 melanoma it was 101%. The values for the growth in the assay with SK-MEL-28 melanoma and in the assay with SK-MEL-2 melanoma were 99.7% and 109%, respectively.

Take `Cc1ccc2ccc3ccc(C)nc3c2n1.Cc1ccc2ccc3ccc(C)nc3c2n1.Oc1c(Cl)cc(Cl)c2ccc(CN3CCCCC3)nc12.[Ru]`: the growth with HT29 colon is -61.7% (active); in the assay with SNB-75 CNS it was -71% (active); in the assay with SNB-19 CNS, -86.4% (active); with U251 CNS it was -54.5% (active); in the assay on PC-3 prostate, -82.6% (active); in the assay on SK-MEL-5 melanoma, -97.9% (active). Moreover, the growth with LOX IMVI melanoma is -91.2% (active); in the assay with SK-MEL-28 melanoma, -89.9% (active); in the assay with SK-MEL-2 melanoma, -83.1% (active).

Turning to `Cc1nc(-c2cc3ccccc3oc2=O)ccc1C(=O)/C=C/c1ccccn1`, the growth in the assay on HT29 colon is 2.1% (active); in the assay with SNB-75 CNS, 56.3%; with SNB-19 CNS, 71.6%; in the assay with U251 CNS it was 8% (active); with PC-3 prostate, 68.2%; in the assay on SK-MEL-5 melanoma it was 95.9%. The growth with LOX IMVI melanoma is -84.5% (active); in the assay with SK-MEL-28 melanoma it was 95.1%; in the assay with SK-MEL-2 melanoma, 108%.

In the case of `O=C1[C@H]2Cc3c([nH]c4ccccc34)[C@@H](c3ccc(Br)cc3)N2C(=O)CN1C1CCN(Cc2ccccc2)CC1`, the growth in the assay on HT29 colon was -30.9% (active); with SNB-75 CNS, 51.1%; in the assay with SNB-19 CNS, 47.8%; with U251 CNS, 32.3%; in the assay on PC-3 prostate it was 17%; with SK-MEL-28 melanoma it was 70.3%.

Turning to `Clc1ccc2c(OCCCN3CCOCC3)c3oc4ccccc4c3nc2c1`, the growth is 25.2% in the assay with HT29 colon; 43.5% in the assay on SNB-75 CNS; 41.9% in the assay with SNB-19 CNS; 36.2% in the assay with U251 CNS; 50.7% in the assay on PC-3 prostate; 42.7% with SK-MEL-5 melanoma. Further, the growth with LOX IMVI melanoma is 12.9%; with SK-MEL-28 melanoma, 42.1%; with SK-MEL-2 melanoma, 78.2%.

`Cc1ccc(CNS(=O)(=O)/N=C2\NC(=O)NC2=C(Cl)Cl)cc1`: the growth was 15.7% in the assay on HT29 colon; -2.97% (active) in the assay on SNB-75 CNS; 46.9% with SNB-19 CNS; 39.1% in the assay with U251 CNS; 38.9% with PC-3 prostate; 77.3% with UACC-62 melanoma. The values for the growth in the assay with SK-MEL-28 melanoma and in the assay on SK-MEL-2 melanoma were 83.8% and 28.8%, respectively.
